Holding throughout (conditions): mRNA level, 48 h; actives raise or lower the signal
Read-out in assay [1]: Paternally Expressed 10 (PEG10), PEG10 (gene 23089)
The assay can be described thus: LTEA_HepaRG_PEG10: Life Technologies and Expression Analysis (LTEA) Assay for Paternally Expressed 10 (PEG10) using HepaRG (AID 2283520).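 For AC50: differentiated HepaRG human liver cells in serum-free induction medium with 0.5% DMSO; PEG10 transcript by qRT-PCR normalised to ACTB GAPDH and POLR2A.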 Summed up: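 Human HepaRG cultures are dosed for 48 h across an eight-point half-log series starting at 100 uM, with 0.5% DMSO as vehicle and baseline. Gain or loss of PEG10 transcript is measured by qRT-PCR and fitted in both directions.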

Read-out in assay [2]: Nuclear factor NF-kappa-B p105 subunit (Homo sapiens) (UniProt P19838)
The assay can be described thus: LTEA_HepaRG_NFKB1: Life Technologies and Expression Analysis (LTEA) Assay for Nuclear Factor Kappa B Subunit 1 (NFKB1) using HepaRG (AID 2283521).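 For outcome: differentiated human HepaRG liver cells in serum-free induction medium; TaqMan qRT-PCR transcript normalised to ACTB GAPDH and POLR2A housekeeping genes.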 In outline: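 HepaRG, 48 h exposure; 8-pt half-log series from 100 uM in 0.5% DMSO; duplicates. Readout: NFKB1 mRNA by qRT-PCR (Fluidigm arrays), housekeeping-normalized. Gain/loss fit vs DMSO baseline.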

Read-out in assay [3]: Protein phosphatase 2A (PPP2R4), PTPA (gene 5524)
The assay can be described thus: LTEA_HepaRG_PPP2R4: Life Technologies and Expression Analysis (LTEA) Assay for Protein phosphatase 2A (PPP2R4) using HepaRG (AID 2283522). In outline:
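Cells were plated, cultured 48 h, switched to serum-free induction medium, then dosed for 48 h (8 points, max 100 uM, 0.5% DMSO). RNA was isolated and PPP2R4 expression measured by TaqMan qRT-PCR.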

Read-out in assay [4]: Phosphatase and tensin (PTEN), PTEN (gene 5728)
The assay can be described thus: LTEA_HepaRG_PTEN: Life Technologies and Expression Analysis (LTEA) Assay for Phosphatase and tensin (PTEN) using HepaRG (AID 2283523). Summed up: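 HepaRG, 48 h exposure, 8-pt half-log series from 100 uM top, 0.5% DMSO vehicle, duplicates. Readout: Fluidigm qRT-PCR of PTEN transcript; housekeeping normalization (ACTB, GAPDH, POLR2A). Gain or loss fitted relative to DMSO baseline.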

Read-out in assay [5]: solute carrier (SLC22A1), SLC22A1 (gene 6580)
The assay can be described thus: LTEA_HepaRG_SLC22A1: Life Technologies and Expression Analysis (LTEA) Assay for solute carrier (SLC22A1) using HepaRG (AID 2283524).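 For AC50: differentiated human HepaRG liver cells in serum-free induction medium.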 Summed up: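 qRT-PCR readout (TaqMan, Fluidigm arrays) of SLC22A1 transcript, normalized to three housekeeping genes; bidirectional curve fit relative to 0.5% DMSO vehicle. Differentiated human HepaRG cells, 48 h chemical exposure, top concentration 100 uM, half-log steps, eight points.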

Read-out in assay [6]: NAD(P)H dehydrogenase [quinone] 1 (NQO1), NQO1 (gene 1728)
The assay can be described thus: LTEA_HepaRG_NQO1: Life Technologies and Expression Analysis (LTEA) Assay for NAD(P)H dehydrogenase [quinone] 1 (NQO1) using HepaRG (AID 2283526). In outline:
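Transcript induction or suppression is quantified by qRT-PCR in human HepaRG liver cells dosed for 48 hours. Eight half-log concentrations topping at 100 uM are used, with 0.5% DMSO as vehicle and baseline.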

Read-out in assay [7]: Nuclear factor erythroid 2-related factor 2 (Homo sapiens) (UniProt Q16236)
The assay can be described thus: LTEA_HepaRG_NFE2L2: Life Technologies and Expression Analysis (LTEA) Assay for Nuclear factor erythroid 2-related factor 2 (NFE2L2) Transcription Factor using HepaRG (AID 2283527).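 For outcome: TaqMan qRT-PCR transcript level normalised to ACTB GAPDH and POLR2A housekeeping genes.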 In outline: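 HepaRG, 48 h dosing, 8-pt half-log series from 100 uM in 0.5% DMSO, duplicates. Read-out: NFE2L2 mRNA by qRT-PCR (ACTB/GAPDH/POLR2A normalization). Bidirectional curve fit vs DMSO baseline.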

Read-out in assay [8]: succinate dehydrogenase complex iron sulfur subunit B (SDHB), SDHB (gene 6390)
The assay can be described thus: LTEA_HepaRG_SDHB: Life Technologies and Expression Analysis (LTEA) Assay for succinate dehydrogenase complex iron sulfur subunit B (SDHB) using HepaRG (AID 2283528). In outline:
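Readout is SDHB transcript level by qRT-PCR, normalised to three housekeeping genes and fitted bidirectionally against 0.5% DMSO vehicle. Human HepaRG cells were treated for 48 h at up to 100 uM.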

Read-out in assay [9]: solute carrier (SLCO1B1), SLCO1B1 (gene 10599)
The assay can be described thus: LTEA_HepaRG_SLCO1B1: Life Technologies and Expression Analysis (LTEA) Assay for solute carrier (SLCO1B1) using HepaRG (AID 2283530). In outline:
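HepaRG, serum-free induction medium, 48 h dosing, 8-pt half-log from 100 uM, 0.5% DMSO vehicle, duplicates. Readout: SLCO1B1 mRNA, qRT-PCR, ACTB/GAPDH/POLR2A normalization; up or down fit vs DMSO.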

Read-out in assay [10]: sulfotransferase 2A1 (SULT2A1), SULT2A1 (gene 6822)
The assay can be described thus: LTEA_HepaRG_SULT2A1: Life Technologies and Expression Analysis (LTEA) Assay for sulfotransferase 2A1 (SULT2A1) using HepaRG (AID 2283531). Summed up:
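Transcript levels of SULT2A1, quantified by qRT-PCR and normalized to three housekeeping genes, serve as the readout. Human HepaRG cultures receive test chemicals for 48 h at up to 100 uM in half-log steps, with 0.5% DMSO vehicle.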

Read-out in assay [11]: Transforming Growth Factor (TGFA), TGFA (gene 7039)
The assay can be described thus: LTEA_HepaRG_TGFA: Life Technologies and Expression Analysis (LTEA) Assay for Transforming Growth Factor (TGFA) using HepaRG (AID 2283532). Summed up:
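qRT-PCR read-out of TGFA transcript, normalized to three housekeeping genes, fitted bidirectionally against 0.5% DMSO baseline. Human HepaRG cultures received chemicals for 48 h at eight half-log concentrations, top 100 uM.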

Read-out in assay [12]: Transforming Growth Factor (TGFB1), TGFB1 (gene 7040)
The assay can be described thus: LTEA_HepaRG_TGFB1: Life Technologies and Expression Analysis (LTEA) Assay for Transforming Growth Factor (TGFB1) Transporter using HepaRG (AID 2283533). Summed up: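 HepaRG, 48 h post-plating, switched to serum-free induction medium; chemicals 100 uM top, half-log, 8 pts, 0.5% DMSO, dup; 48 h exposure; RNA → Fluidigm TaqMan qRT-PCR; norm ACTB/GAPDH/POLR2A; bidirectional fit vs DMSO.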

Read-out in assay [13]: TIMP1, TIMP1 (gene 7076)
The assay can be described thus: LTEA_HepaRG_TIMP1: Life Technologies and Expression Analysis (LTEA) Assay for TIMP1 using HepaRG (AID 2283534). Summed up: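 Readout is TIMP1 mRNA level measured by qRT-PCR and normalized to three housekeeping genes. Human HepaRG cells were treated for 48 h in duplicate at eight concentrations up to 100 uM (0.5% DMSO); gain or loss fitted against DMSO.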

Read-out in assay [14]: Tumor necrosis factor receptor 1 (TNFRSF1A), TNFRSF1A (gene 7132)
The assay can be described thus: LTEA_HepaRG_TNFRSF1A: Life Technologies and Expression Analysis (LTEA) Assay for Tumor necrosis factor receptor 1 (TNFRSF1A) using HepaRG (AID 2283535). In outline: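 Read-out is TNFRSF1A transcript level by TaqMan qRT-PCR, normalized to three housekeeping genes, scored as gain or loss of signal versus 0.5% DMSO. Human HepaRG cells received test chemicals for 48 h at up to 100 uM (half-log series).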

Read-out in assay [15]: Thyroid Hormone Responsive (THRSP), THRSP (gene 7069)
The assay can be described thus: LTEA_HepaRG_THRSP: Life Technologies and Expression Analysis (LTEA) Assay for Thyroid Hormone Responsive (THRSP) using HepaRG (AID 2283536). Summed up:
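qRT-PCR read-out (Fluidigm TaqMan), housekeeping-normalized (ACTB/GAPDH/POLR2A). HepaRG, 48 h chemical exposure, 8-pt half-log series from 100 uM in 0.5% DMSO, duplicates. Bidirectional curve fit vs 0.5% DMSO baseline.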

Read-out in assay [16]: Cellular tumor antigen p53 (Homo sapiens) (UniProt P04637)
The assay can be described thus: LTEA_HepaRG_TP53: Life Technologies and Expression Analysis (LTEA) Assay for Tumor Protein P53 (TP53) using HepaRG (AID 2283537). Summed up: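 Read-out is TP53 transcript level by microfluidic qRT-PCR, normalised to three housekeeping genes and fitted bidirectionally against DMSO. Human HepaRG cells received compounds for 48 h, highest concentration 100 uM.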

Read-out in assay [17]: UDP glucuronosyltransferase (UGT1A1), UGT1A1 (gene 54658)
The assay can be described thus: LTEA_HepaRG_UGT1A1: Life Technologies and Expression Analysis (LTEA) Assay for UDP glucuronosyltransferase (UGT1A1) using HepaRG (AID 2283538). In outline:
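Cells are plated, cultured 48 h, switched to serum-free induction medium, then dosed 48 h at eight concentrations (max 100 uM, 0.5% DMSO). RNA is isolated and UGT1A1 expression measured by qRT-PCR; changes versus DMSO are fitted in both directions.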

Read-out in assay [18]: UDP glucuronosyltransferase (UGT1A6), UGT1A6 (gene 54578)
The assay can be described thus: LTEA_HepaRG_UGT1A6: Life Technologies and Expression Analysis (LTEA) Assay for UDP glucuronosyltransferase (UGT1A6) using HepaRG (AID 2283539). Summed up: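 HepaRG, 48 h post-plating switch to serum-free induction medium; chemical 48 h, 100 uM top, half-log x8, duplicate, 0.5% DMSO. Phenobarbital 1mM induction control. UGT1A6 mRNA by TaqMan qRT-PCR; gain/loss fit vs DMSO.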

Read-out in assay [19]: Signal transducer and activator of transcription 3 (Homo sapiens) (UniProt P40763)
The assay can be described thus: LTEA_HepaRG_STAT3: Life Technologies and Expression Analysis (LTEA) Assay for Signal transducer and activator of transcription (STAT3) using HepaRG (AID 2283529). Summed up:
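HepaRG, 48 h exposure, 8-pt half-log series (top 100 uM), 0.5% DMSO vehicle, duplicates. Readout: STAT3 transcript by Fluidigm qRT-PCR, housekeeping-normalized; bidirectional fit vs DMSO baseline.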

Read-out in assay [20]: Pyruvate Dehydrogenase Kinase 4 (PDK4), PDK4 (gene 5166)
The assay can be described thus: LTEA_HepaRG_PDK4: Life Technologies and Expression Analysis (LTEA) Assay for Pyruvate Dehydrogenase Kinase 4 (PDK4) using HepaRG (AID 2283525). Summed up:
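HepaRG (human liver line), 48 h chemical exposure, 8-pt half-log CRC top 100 uM, 0.5% DMSO vehicle, duplicates. Readout: TaqMan qRT-PCR of PDK4 mRNA, housekeeping-normalized; gain/loss fit relative to DMSO baseline.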

Broadly, the AC50 is the concentration giving half of the maximal activity seen.

The source made the active and inactive calls. Rule for the calls: active = hit-call score of the fitted dose curve at least 0.9, where 1 is the maximum; inactive = score below 0.9.

Sequence of Cellular tumor antigen p53 (Homo sapiens) (P04637 whole entry, looked up): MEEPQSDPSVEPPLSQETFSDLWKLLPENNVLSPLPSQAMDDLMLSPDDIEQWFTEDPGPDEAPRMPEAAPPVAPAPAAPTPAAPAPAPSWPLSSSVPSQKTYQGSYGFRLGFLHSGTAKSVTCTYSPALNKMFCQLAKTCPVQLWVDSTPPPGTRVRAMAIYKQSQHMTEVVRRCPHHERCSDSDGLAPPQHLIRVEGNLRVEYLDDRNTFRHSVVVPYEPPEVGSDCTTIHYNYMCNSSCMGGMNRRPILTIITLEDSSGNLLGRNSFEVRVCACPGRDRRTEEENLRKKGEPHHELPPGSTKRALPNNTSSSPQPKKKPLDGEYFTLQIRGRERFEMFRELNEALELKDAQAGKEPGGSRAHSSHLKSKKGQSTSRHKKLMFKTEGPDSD
Sequence of Nuclear factor erythroid 2-related factor 2 (Homo sapiens) (Q16236 whole entry, looked up): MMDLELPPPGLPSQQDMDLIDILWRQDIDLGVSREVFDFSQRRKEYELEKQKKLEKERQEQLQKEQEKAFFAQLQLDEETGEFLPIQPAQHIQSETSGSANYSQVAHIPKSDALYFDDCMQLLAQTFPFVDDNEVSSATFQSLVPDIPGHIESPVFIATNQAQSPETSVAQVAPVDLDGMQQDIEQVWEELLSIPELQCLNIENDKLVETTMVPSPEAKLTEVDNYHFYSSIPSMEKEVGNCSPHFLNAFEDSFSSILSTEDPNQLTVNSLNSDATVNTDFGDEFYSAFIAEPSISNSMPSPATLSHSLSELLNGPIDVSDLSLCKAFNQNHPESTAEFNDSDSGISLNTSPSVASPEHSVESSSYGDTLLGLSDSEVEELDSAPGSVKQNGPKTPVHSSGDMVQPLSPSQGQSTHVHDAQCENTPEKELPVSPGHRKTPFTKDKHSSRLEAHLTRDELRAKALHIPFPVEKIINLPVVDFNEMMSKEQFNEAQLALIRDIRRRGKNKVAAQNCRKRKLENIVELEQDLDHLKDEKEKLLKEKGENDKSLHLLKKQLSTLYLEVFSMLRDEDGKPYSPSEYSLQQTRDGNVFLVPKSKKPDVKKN
Sequence of Nuclear factor NF-kappa-B p105 subunit (Homo sapiens) (P19838 whole entry, looked up): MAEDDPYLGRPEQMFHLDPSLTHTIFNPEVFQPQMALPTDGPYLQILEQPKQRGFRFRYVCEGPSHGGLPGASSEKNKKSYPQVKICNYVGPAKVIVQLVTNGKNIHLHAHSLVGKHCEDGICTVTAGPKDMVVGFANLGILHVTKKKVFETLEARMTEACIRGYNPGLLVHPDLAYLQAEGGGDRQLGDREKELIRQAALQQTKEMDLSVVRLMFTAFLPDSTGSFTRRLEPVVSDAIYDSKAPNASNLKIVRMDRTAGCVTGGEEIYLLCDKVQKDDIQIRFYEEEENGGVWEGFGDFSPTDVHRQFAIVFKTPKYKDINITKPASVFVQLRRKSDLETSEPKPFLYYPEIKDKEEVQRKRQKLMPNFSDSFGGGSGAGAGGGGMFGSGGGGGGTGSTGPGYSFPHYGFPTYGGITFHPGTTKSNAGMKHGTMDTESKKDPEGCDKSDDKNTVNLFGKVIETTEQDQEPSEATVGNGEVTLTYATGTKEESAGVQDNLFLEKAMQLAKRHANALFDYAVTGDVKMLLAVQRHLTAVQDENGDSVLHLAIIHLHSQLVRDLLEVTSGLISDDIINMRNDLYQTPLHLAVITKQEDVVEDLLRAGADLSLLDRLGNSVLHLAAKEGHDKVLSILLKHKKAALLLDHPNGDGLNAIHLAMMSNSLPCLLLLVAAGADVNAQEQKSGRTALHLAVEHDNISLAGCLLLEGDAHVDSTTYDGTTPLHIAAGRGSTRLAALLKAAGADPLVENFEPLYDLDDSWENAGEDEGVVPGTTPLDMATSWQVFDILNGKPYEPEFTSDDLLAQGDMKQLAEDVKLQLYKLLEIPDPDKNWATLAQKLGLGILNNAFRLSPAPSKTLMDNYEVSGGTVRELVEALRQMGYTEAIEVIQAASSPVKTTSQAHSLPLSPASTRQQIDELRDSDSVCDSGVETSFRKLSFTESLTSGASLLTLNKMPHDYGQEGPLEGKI
Sequence of Signal transducer and activator of transcription 3 (Homo sapiens) (P40763 whole entry, looked up): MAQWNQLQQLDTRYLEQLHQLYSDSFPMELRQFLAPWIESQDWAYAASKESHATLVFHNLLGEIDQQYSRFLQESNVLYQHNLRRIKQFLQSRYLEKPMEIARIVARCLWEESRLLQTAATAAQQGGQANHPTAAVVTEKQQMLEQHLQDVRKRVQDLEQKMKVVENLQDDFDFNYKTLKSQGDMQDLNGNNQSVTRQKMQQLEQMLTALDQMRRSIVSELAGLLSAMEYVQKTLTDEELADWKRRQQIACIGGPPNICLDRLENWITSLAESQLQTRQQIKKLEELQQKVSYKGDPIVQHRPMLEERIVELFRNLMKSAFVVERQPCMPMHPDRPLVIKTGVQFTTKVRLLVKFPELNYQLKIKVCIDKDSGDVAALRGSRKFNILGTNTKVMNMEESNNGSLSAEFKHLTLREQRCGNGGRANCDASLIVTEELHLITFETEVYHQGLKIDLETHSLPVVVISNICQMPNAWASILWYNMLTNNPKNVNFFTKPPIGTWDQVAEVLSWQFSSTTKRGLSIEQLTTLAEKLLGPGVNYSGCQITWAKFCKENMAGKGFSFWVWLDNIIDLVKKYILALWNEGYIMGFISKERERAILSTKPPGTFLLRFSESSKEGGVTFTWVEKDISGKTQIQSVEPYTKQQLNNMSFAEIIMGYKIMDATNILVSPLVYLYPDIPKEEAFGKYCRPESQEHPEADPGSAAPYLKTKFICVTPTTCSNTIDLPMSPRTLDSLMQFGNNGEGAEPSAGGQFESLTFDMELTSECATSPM

In the case of `O=C(Nc1ccc(Cl)cc1)Nc1ccc(Cl)c(Cl)c1`, the AC50 was 21.8 µM (active) in [1]; 12.2 µM (active) in assay [2]; 21.3 µM (active) in assay [3]; 22.2 µM (active) in assay [4]; 17.4 µM (active) in assay [5]; 17.8 µM (active) in [6]. The AC50 was 13.2 µM (active) in assay [8]; 18.7 µM (active) in assay [9]; 22.7 µM (active) in [10]; 25.5 µM (active) in assay [11]; 24.4 µM (active) in assay [12]; 16 µM (active) in assay [13]. Also, the AC50 in assay [14] was 13.1 µM (active); in [16] it was 12.4 µM (active); in assay [17], 14.9 µM (active); in assay [18], 13.5 µM (active). In addition, the outcome in [7] and in assay [15] was inactive.

In the case of `CC(C)(C)c1cc(/C=C2\SC(N)=NC2=O)cc(C(C)(C)C)c1O`, the outcome in assay [1], in [8], in assay [19], in assay [15] and in assay [16] was inactive. Besides, the half-maximal activity concentration (AC50) in [2] is 93.6 µM (active); in assay [3], 96.5 µM (active); in assay [4], 18.4 µM (active); in assay [5] it was 25.3 µM (active); in [6] it was 15.8 µM (active); in assay [7] it was 22.7 µM (active). Further, the AC50 in [9] is 24.9 µM (active); in [10] it was 93.6 µM (active); in assay [11], 22.6 µM (active); in assay [12], 4.43 µM (active); in assay [13], 33.8 µM (active); in assay [14], 15.8 µM (active). The AC50 was 93.5 µM (active) in assay [17] and 22.1 µM (active) in assay [18].

Consider `OCCO`, for which the outcome in [1], in assay [2], in assay [3], in [4], in assay [5] and in assay [20] was inactive. Also, the call in assay [7], in assay [8], in assay [19], in assay [9], in [10] and in [11] was inactive. In addition, the result in assay [12], in [13], in assay [14], in assay [15], in assay [17] and in [18] was inactive. Also, in assay [16], the half-maximal activity concentration (AC50) is 9.97 µM (active).

The values above are taken from PubChem BioAssay (EPA / NIEHS).
